Screening data from PubChem.
AMPAR-TARP mod: modulators of AMPA receptor GluA2-stargazin complexes; O88602+P19491; HEK293 GluA2+stargazin, membrane potential dye (FDSS), glutamate EC50; hits were called plate by plate, in both directions; calls only at 30 µM; 40,000 tested, 3.5% active; AID 1259245;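 active means any of four per-well response measures lying three or more SD from its plate-wide compound average, in either direction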
GIRK2 act: Activates human GIRK2-containing potassium channels; HEK293 GIRK2/NPY4 cells, thallium flux fluorescence; activation (% efficacy), % for hits at 37.5 µM; 34,000 tested, under 10 active;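 active means primary screen hit, no activity in plain HEK293 cells, and in GIRK2-only cells above 5% efficacy rising with concentration; inactive means the rest, including fluorescent compounds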;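 further: efficacy is normalized control-subtracted fluorescence 15 s after thallium addition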
Target sequence (P48051 whole entry, looked up): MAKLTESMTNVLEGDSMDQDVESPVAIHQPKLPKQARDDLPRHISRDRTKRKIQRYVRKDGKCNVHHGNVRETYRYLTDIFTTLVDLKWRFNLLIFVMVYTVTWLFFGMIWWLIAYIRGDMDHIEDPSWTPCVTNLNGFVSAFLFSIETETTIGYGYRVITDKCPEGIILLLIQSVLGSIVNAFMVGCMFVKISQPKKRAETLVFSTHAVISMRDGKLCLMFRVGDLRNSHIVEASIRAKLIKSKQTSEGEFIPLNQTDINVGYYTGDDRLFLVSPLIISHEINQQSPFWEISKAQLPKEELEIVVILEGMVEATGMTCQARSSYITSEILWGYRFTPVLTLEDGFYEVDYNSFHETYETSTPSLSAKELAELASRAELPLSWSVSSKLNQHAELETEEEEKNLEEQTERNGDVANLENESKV
Large screens that a line does not name were inactive; ! = a repeat was not active. This is one part of a sample in which hits are shown more often than they occur.

O=C1CC(c2nc3ccccc3n2Cc2ccccc2F)CN1Cc1ccccc1 (stereo not given)	AMPAR-TARP mod active (no result: GIRK2 act)
CCOc1ccccc1-c1nc(COC(=O)c2nnn(-c3ccc(C)c(F)c3)c2C)c(C)o1	none
Cc1cc(C)n(-c2nc3c(c(=O)n(CC(N)=O)c(=O)n3C)n2Cc2ccccc2C)n1	none
Cc1cccc(Cn2c(C3CC(=O)N(Cc4ccccc4)C3)nc3ccccc32)c1 (stereo not given)	AMPAR-TARP mod active (no result: GIRK2 act)
O=C(Nc1ccc2c(c1)N(C(=O)C1CC1)CC2)c1ccc(Cl)c(Cl)c1	AMPAR-TARP mod active
C=C(Br)Cn1c(C2CC(=O)N(CCCC)C2)nc2ccccc21 (stereo not given)	none
COc1ccc(C(=O)Nc2nnc(-c3ccccc3OC)o2)cc1OC	AMPAR-TARP mod active (no result: GIRK2 act)
C=C(C)Cn1c(C2CC(=O)N(c3ccc(C)cc3)C2)nc2ccccc21 (stereo not given)	none
COc1ccccc1-c1noc(C2CN(S(=O)(=O)/C=C/c3ccccc3)C2)n1	none (no result: AMPAR-TARP mod)
O=C(C1COc2ccccc2O1)N(Cc1ccco1)c1nc2ccccc2s1 (stereo not given)	none (no result: GIRK2 act)
O=S(=O)(c1cccc(Cl)c1)N1CCN(c2ccc3nnc(-c4ccco4)n3n2)CC1	none
CCOc1ccccc1NC(=O)COc1c(C)ccc(C)c1C	none
O=c1c2cnn(-c3ccc(F)cc3)c2ncn1Cc1nc(-c2cccc(Br)c2)no1	none
COc1ccc(Cl)cc1NC(=O)C(=O)NCC(c1cccs1)N(C)C (stereo not given)	AMPAR-TARP mod active
O=C(Nc1nc2c(s1)CSc1ccccc1-2)c1cc2ccccc2o1	AMPAR-TARP mod active (no result: GIRK2 act)
Cc1cccc(Cn2c(C3CC(=O)N(Cc4ccc(F)cc4)C3)nc3ccccc32)c1 (stereo not given)	none (no result: GIRK2 act)
Cc1cc(=O)n(CC(=O)N2CCN(Cc3ccccc3)CC2)cn1	none (no result: AMPAR-TARP mod)
CC(O)(CNC(=O)NC1CCCCC1)C1CC1 (stereo not given)	none
O=C(Cn1cccn1)NCc1ccc(OC(F)(F)F)cc1	none
NC(=O)C1CCN(C(=O)Cc2cc(-c3ccc(F)cc3)on2)CC1	none
CCC(CC)C(=O)NCCNc1ccc(Nc2cccc(C)n2)nn1	AMPAR-TARP mod active
O=C(Cc1cccs1)NNC(=O)c1cccn(Cc2ccc(Cl)c(Cl)c2)c1=O	AMPAR-TARP mod active
NC(=O)c1ccc(NC(=O)c2ccc(Cl)c(N3C(=O)CCS3(=O)=O)c2)cc1	none
Cn1c(=O)c2c(SCC(N)=O)ccnc2n(C)c1=O	AMPAR-TARP mod active (no result: GIRK2 act)
CCOC(=O)CNC(=O)CSc1ccnc2c1c(=O)n(C)c(=O)n2C	none
COC(=O)C12CC3CC(CC(NC(=O)c4snnc4C)(C3)C1)C2	none
CC(C)NC(=O)Nc1nc2c(s1)CN(C(=O)OC(C)(C)C)CC2	none
CSc1ncccc1C(=O)N1CCC(CNC(=O)c2ccccc2Br)CC1	none
Cc1cccc(Cn2c(=O)c3nscc3n(CC(=O)Nc3ccccc3C)c2=O)c1	none
CCCCN1CC(c2nc3ccccc3n2Cc2c(F)cccc2Cl)CC1=O (stereo not given)	AMPAR-TARP mod active (no result: GIRK2 act)
CCCCOc1ccc(C(=O)Nc2nnc(-c3ccc(OC)c(OC)c3)o2)cc1	none
CCCn1c(C2CC(=O)N(CCc3ccccc3)C2)nc2ccccc21 (stereo not given)	AMPAR-TARP mod active (no result: GIRK2 act)
Cn1ccnc1N1CCN(C(=O)c2ccco2)CC1	none
O=C(CCc1ccccc1)CN1CCN(c2ccc([N+](=O)[O-])cc2)CC1	none (no result: GIRK2 act)
CSc1ncccc1C(=O)N1CCC(CNC(=O)C2(c3ccc(Cl)cc3)CCCC2)CC1	AMPAR-TARP mod active
CCc1ccc(-c2cc3c(=O)n(Cc4nc(-c5cccc(C(F)(F)F)c5)no4)ccn3n2)cc1	AMPAR-TARP mod active
O=C(c1ccc(Br)o1)N1CCC(Cn2cnc3ccccc32)CC1	AMPAR-TARP mod active
COc1ccc(Cl)cc1NC(=O)NCC1CCN(C(=O)Nc2ccc(F)cc2)CC1	none
Cn1c(=O)c2c(SCCN3CCCC3)ccnc2n(C)c1=O	AMPAR-TARP mod active
COc1ccc(Cl)cc1S(=O)(=O)Nc1cc(Cl)ccc1O	none
Cc1nn(-c2ccc(F)cc2)c2ncc(C(=O)NCC3CCCO3)c(Cl)c12 (stereo not given)	none (no result: GIRK2 act)
CCc1nnc(-c2ccc(NC(=O)C3CC(=O)N(c4ccc(C)c(C)c4)C3)cc2)o1 (stereo not given)	none
CCCC(=O)Nc1ccc(S(=O)(=O)N2CCN(c3ccc4nnc(C)n4n3)CC2)cc1	AMPAR-TARP mod active
COc1ccccc1-c1nnc(NC(=O)c2ccc(C(C)=O)cc2)o1	none (no result: GIRK2 act)
Cc1cnc2c(c1SCC(=O)N1CCN(c3ccccc3)CC1)c(=O)n(C)c(=O)n2C	AMPAR-TARP mod active
O=C(COc1ccc(Cl)cc1Cl)N(Cc1ccccn1)Cc1ccco1	none (no result: AMPAR-TARP mod)
NC(=O)C1CCN(S(=O)(=O)c2ccc(N3C(=O)CCS3(=O)=O)cc2)CC1	none
C=CCN1CC(c2nc3ccccc3n2Cc2cccc(C)c2)CC1=O (stereo not given)	AMPAR-TARP mod active (no result: GIRK2 act)
O=C(/C=C/c1ccc([N+](=O)[O-])cc1)N(Cc1ccncc1)c1nc2c(F)cc(F)cc2s1	none
COc1cc(C(=O)N(CCN2CCOCC2)c2nc3cc(C)c(C)cc3s2)cc(OC)c1OC	none
CN(c1ccsc1C(=O)Nc1ccc2c(c1)OCCO2)S(=O)(=O)c1ccccc1	AMPAR-TARP mod active!
O=C(CSc1ccc(F)cc1)NCC(O)c1ccsc1 (stereo not given)	none
